Screens from PubChem BioAssay.
In the library only some 1.4% were active in any assay of this set; here they are far more common.
A3G deaminase – APOBEC3G (human) deaminase inhibition. AID 493012. inhibition, % at 20 µM. recombinant A3G, ssDNA deamination FAM/TAMRA fluorescence. 0.28% of 330,000 active;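 active means inhibition of at least 40% at 20 µM, with no more than 30% in the related APOBEC3A deaminase screen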;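 further: plate controls were DMSO wells with A3G for no effect and wells lacking A3G enzyme for full effect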
Target sequence (Q9HC16 whole entry, looked up): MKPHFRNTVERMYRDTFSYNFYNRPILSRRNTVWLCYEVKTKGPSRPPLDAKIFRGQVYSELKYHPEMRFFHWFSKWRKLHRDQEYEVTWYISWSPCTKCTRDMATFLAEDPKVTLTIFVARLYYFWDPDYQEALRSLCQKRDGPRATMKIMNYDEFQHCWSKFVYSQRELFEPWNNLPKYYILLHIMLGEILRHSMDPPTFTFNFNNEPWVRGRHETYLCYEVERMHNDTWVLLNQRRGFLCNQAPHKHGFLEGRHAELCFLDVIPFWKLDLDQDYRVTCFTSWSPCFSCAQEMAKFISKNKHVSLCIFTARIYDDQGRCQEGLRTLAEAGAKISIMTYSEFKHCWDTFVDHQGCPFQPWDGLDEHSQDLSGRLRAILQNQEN
VLA-4 inh – inhibition in a human VLA-4 binding assay | inhibition, % (about 7 µM as worked out from the volumes in the protocol) | VLA-4 expressing cells, ligand binding flow cytometry | 0.2% of 330,000 active; in the data active means inhibition above about 50%
GRK2 aptamer HTS – inhibitors of human GRK2 displacing RNA aptamer | P25098 | 0.59% of 330,000 active | inhibition of aptamer binding, % at 10 µM | bead flow cytometry, FAM-aptamer displacement from GRK2 | AID 488847;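 active means inhibition of aptamer binding above 40%, roughly 3 SD of noise, on plates passing a quality check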;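 further: median bead fluorescence of bound FAM aptamer so fluorescent compounds give negative values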
APOBEC3A inh – inhibitors of human APOBEC3A DNA deaminase; recombinant A3A, FAM/TAMRA ssDNA deamination fluorescence; 0.41% of 330,000 active; inhibition, % at 20 µM; P31941;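 active means at least 40% inhibition at 20 µM here, with at most 30% in a related deaminase screen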;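 further: plate controls were A3A with DMSO for no effect and wells lacking A3A enzyme for full effect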
GRK2 CP1 – confirmation of human GRK2 inhibitors displacing RNA aptamer. 4% of 2,000 active. AID 504451. aptamer displacement, % at 10 µM. bead-bound GRK2, FAM-aptamer displacement, flow cytometry. shares compounds with GRK2 aptamer HTS;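 active means aptamer displacement above 40%, near three times the noise of non-fluorescent compounds, on plates passing quality checks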;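 further: negative values mostly reflect intrinsic compound fluorescence rather than true enhancement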
FAM quench CP1 – counter-screen for GRK2 aptamer inhibitors: fluorescent aptamer quenchers; Carboxyfluorescein RNA aptamer on beads, flow cytometry quenching; active compounds read low; 2,000 tested, under 10 active; fluorescence response (% of DMSO), % at 10 µM; shares compounds with GRK2 aptamer HTS;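 active means compounds that quench the bead-bound fluorescent RNA probe, cutting fluorescence to under half of the solvent control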;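 further: counterscreen run without GRK2 so only probe quenching by compound is measured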
GRK2 confirm 2 – human GRK2 inhibition confirmation, cherry pick 2; shares compounds with GRK2 aptamer HTS; bead-bound GRK2, FAM-aptamer displacement, flow cytometry; inhibition of aptamer binding, % at 10 µM; 360 tested, under 10 active;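 active means inhibition of aptamer binding above 40%, about triple the noise seen with nonglowing compounds, on plates passing quality control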;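 further: negative values mostly come from compounds that fluoresce themselves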
FAM quench CP2 – counter-screen for GRK2 binding hits: quenchers of fluorescent RNA aptamer | fluorescence response vs DMSO, % at 10 µM | AID 588494 | 360 tested, under 10 active | carboxyfluorescein RNA aptamer beads, flow cytometry quenching; active compounds read low | shares compounds with GRK2 aptamer HTS;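 active means response vs DMSO under 50%, meaning signal dropped by over half, treated as fluorescence quencher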;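 further: labelled aptamer on streptavidin beads without GRK2 as a quench counter-screen; 100% = bead fluorescence of DMSO wells and lower means quenching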
* marks the source's active call; other numbers are inactive results; · = no result shown.

SMILES	A3G deaminase	VLA-4 inh	GRK2 aptamer HTS	APOBEC3A inh	GRK2 CP1	FAM quench CP1	others
C=CCn1c(COc2cccc(C)c2)nnc1SCn1nnc2ccccc2c1=O	-2	-3	3	-2	·	·
COc1cccc(-c2c(NC(C)=O)n(C)c3ccccc3c2=O)c1	7	3	46*	3	-2	101
O=C(Nc1cccc(Cl)c1)c1cc(N=Nc2ccc([N+](=O)[O-])cc2Cl)ccc1O	8	-24	46*	12	4	97
O=C(NCCOc1ccccc1)C1CCC(=O)N(CCc2ccc(Cl)cc2)C1 (stereo not drawn)	11	-2	0	3	·	·
CN1CCN(NC(=O)c2ccc(Br)s2)CC1	-7	13	0	1	·	·
Nc1nnnn1/N=C/c1ccccc1OCc1ccc(Cl)cc1	-6	16	74*	-2	1	99
CC(=O)N1N=C(c2ccccc2)CC1c1ccccc1 (stereo not drawn)	-11	-1	1	-3	·	·
NNC(=O)c1ccccc1-n1cccc1	6	-95	5	-2	·	·	GRK2 confirm 2=10;FAM quench CP2=99
Cc1ccc2c(c1)N(C(C)C(=O)NCCc1ccccc1)C(=O)CO2 (stereo not drawn)	-10	13	0	-2	·	·
COc1ccccc1NC(=O)CCS(=O)(=O)c1ccc2c(c1)NC(=O)C(C)S2 (stereo not drawn)	-3	11	22	0	·	·	GRK2 confirm 2=10;FAM quench CP2=97
Cc1ccn2c(CNCC3OCCc4ccccc43)c(C(=O)N3CCCCCC3)nc2c1 (stereo not drawn)	-6	-3	0	-5	5	103
O=C(O)c1ccc(-c2nc(-c3ccc(Cl)cc3Cl)cs2)cc1	-4	-12	1	-7	·	·
O=c1c2ccccc2nnn1CSc1ccccc1	-9	3	97*	-1	·	·	GRK2 confirm 2=13;FAM quench CP2=100
CC1(C(=O)NNC(=O)c2cccc([N+](=O)[O-])c2)CC1(Br)Br (stereo not drawn)	5	6	40	1	-4	101
O=C(CCOc1ccccc1)Nc1ccnn1C1CCN(C(=O)CCC(F)(F)F)CC1	2	-112	98*	-3	0	98
CC(=O)c1cccc(NC(=O)CSCc2ccccc2)c1	-13	18	43*	-4	-2	99
Cc1cc(C)c(CSc2ncc(-c3ccc([N+](=O)[O-])cc3)[nH]2)c(C)c1	-4	-5	2	-1	·	·
COC(=O)Cc1ccc2sc(-c3ccccc3)nc2c1	-1	9	0	-1	·	·
COCCCn1c(SCC(=O)N(C)C)nnc1-c1ccccc1	-6	0	99*	0	-2	98
CC(=O)N1CC(c2ccccc2)C(c2ccc(Cl)cc2)=N1 (stereo not drawn)	-11	10	4	-5	·	·
CCCOc1c(OC)cccc1C1CC(=O)Nc2cc(OC)c(OC)c(OC)c21 (stereo not drawn)	-2	-5	0	2	·	·
COc1ccc(Cl)cc1NC(=S)NC(=O)c1ccco1	-1	38	44*	-2	·	·	GRK2 confirm 2=8;FAM quench CP2=100
Cn1cnnc1SCCOc1ccc(Cl)cc1	-3	10	0	-1	·	·
Cc1ccc(-c2cc(C(=O)N/N=C/c3ccco3)[nH]n2)cc1	1	-1	87*	7	-1	100
CCC(C)c1ccc(NC(=S)N2CCN(C(=O)C3CCCO3)CC2)cc1 (stereo not drawn)	-2	9	74*	0	·	·	GRK2 confirm 2=-6;FAM quench CP2=101
Cn1c(CSc2nc3ccccc3s2)nc2ccccc21	-7	3	1	2	·	·
CNc1nc(SCC(=O)OC)nc(N2CCOCC2)n1	-5	0	0	-5	·	·
CCOc1ccc(NC(=O)CSc2nnc(-c3ccccn3)n2N)cc1	-3	17	0	0	·	·
